Compound activity: PubChem BioAssay, National Center for Advancing Translational Sciences (NCATS)
Only some compounds are listed: those with a hit (about 14% of all), similar ones and a draw of the others.
Pf growth 48h = Primary qHTS for delayed death inhibitors of the malarial parasite plastid, 48 hour incubation; P. falciparum luciferase growth in erythrocytes, 48 h; Potency, µM (top dose mostly 28.7 µM), usual class: inhibitors; 310,000 compounds, 5.9% hits; AID 504832, 2011
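Compounds are pin-transferred into medium, infected erythrocytes (2% hematocrit, 0.1% parasitemia final) are added, and plates sit one parasite generation at 37 C in 5% CO2. Detection reagent is then added and luminescence measured.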
HCMV inh = qHTS Assay for inhibitors of the human cytomegalovirus (HCMV); HFF cells, HCMV-luciferase reporter, 72 h; stronger effect = lower value; 410,000 compounds, 4.5% hits; AID 1259415, 2018; activity change, negative = inhibition, % at 57.5 µM; in the data active = activity change below about -60%; inconclusive = no clear call, values can overlap the other calls; inactive = above about -39%
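After 16 h attachment at 37C, HFF cells received test compound and HCMV-luciferase (1 PFU/cell); reporter luminescence read 72 h later, data normalized against buffer-only and known inhibitor Salinomycin.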
Sm TGR block = qHTS Assay for the Inhibitors of Schistosoma Mansoni Peroxiredoxins | 360,000 compounds, 3% hits | purified TGR, DTNB reduction, TNB absorbance 405 nm | AID 485364, 2010 | Potency, µM (highest dose often 114 µM), most hits filed as inhibitors; also: nearly all actives have a fitted effect of over 60% in size
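TGR 20 nM + NADPH 100 uM (dispensed conc.), cpd preinc 15 min RT; start with NADPH (500 uM addition) then DTNB (15 mM addition). Kinetic TNB absorbance, 405 nm filter. Four-parameter Hill fit across titration.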
Pf growth 96h = Primary qHTS for delayed death inhibitors of the malarial parasite plastid, 96 hour incubation | P. falciparum luciferase reporter growth, 96 h | Potency, µM (titrated, usually from 28.7 µM), hits mostly inhibitors | 320,000 compounds, 6.9% hits | AID 504834, 2011
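Readout is luminescence from an integrated firefly luciferase in P. falciparum. Red cells, 2% hematocrit and 0.05% parasitemia final, were cultured with compound through two parasite generations (96 hours) at 37 C, 5% CO2.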
FBPA Giardia inh = qHTS Assay for Inhibitors of Fructose-1,6-bisphosphate Aldolase from Giardia Lamblia; 290,000 compounds, 0.71% hits; AID 2451, 2010; purified Giardia FBPA; Potency, µM (doses to about 59.6 µM), most hits filed as inhibitors; also: nearly all actives have a fitted effect of over 55% in size
Target sequence (A8B2U2 whole entry, looked up): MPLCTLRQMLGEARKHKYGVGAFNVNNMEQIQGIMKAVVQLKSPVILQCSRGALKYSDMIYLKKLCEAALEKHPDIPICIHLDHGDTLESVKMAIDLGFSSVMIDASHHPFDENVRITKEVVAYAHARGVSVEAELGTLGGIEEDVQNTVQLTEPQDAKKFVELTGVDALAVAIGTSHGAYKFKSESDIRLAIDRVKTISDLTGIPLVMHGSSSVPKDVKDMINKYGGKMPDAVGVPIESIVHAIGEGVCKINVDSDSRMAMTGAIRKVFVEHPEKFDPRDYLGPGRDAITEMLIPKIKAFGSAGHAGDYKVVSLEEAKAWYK
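Giardia FBPA (40 nM reagent) was preincubated 10 min at RT with compound (up to 57.5 uM final), then substrate plus GAPDH/TPI/NAD/arsenate coupling system with diaphorase/resazurin was added; resorufin fluorescence (525/598 nm) was read after 20 min.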
Large screens that a line does not name were inactive. Unless noted, calls follow the shape of the dose curve; as a rule, active = well fitted curve in the direction sought with a large enough effect; inconclusive = small, poorly fitted or top-dose-only effect, or another doubt; inactive = no such curve, though single readings can be large; an effect the other way counts as inactive or inconclusive.

Nc1ncnc2c1nc(Br)n2[C@H]1O[C@H]2COP(=O)(O)O[C@H]2[C@@H]1O	none (no result: Pf growth 48h, HCMV inh, Sm TGR block, Pf growth 96h)
COc1ccc2oc(=O)c(C(=O)Nc3cccc(C(C)=O)c3)cc2c1	none
Clc1ccc(OCc2nc(-c3ccncc3)no2)cc1	Pf growth 96h 10.4µM (no result: Pf growth 48h)
Cc1c(Cl)cccc1NC(=S)NCC(C)C	Pf growth 48h inconclusive, HCMV inh inconclusive, Pf growth 96h 3.3µM
CCOC(=O)C(C)Oc1cccc2c(=O)n(CC(=O)NCc3ccccc3)ccc12 (stereo not drawn)	HCMV inh -89
Cc1ccccc1N(CC(=O)O)S(C)(=O)=O	Pf growth 96h inconclusive
Cc1ccc2cccc(NS(=O)(=O)c3ccccc3)c2n1	Pf growth 48h inconclusive, HCMV inh -80.0 (no result: FBPA Giardia inh)
Cc1nc(SCC(=O)Nc2nccs2)c(C#N)c(C)c1C	HCMV inh -69 (no result: FBPA Giardia inh)
C=CCN(c1ccccc1)S(=O)(=O)c1cccc(C(=O)NCc2ccncc2)c1	none (no result: FBPA Giardia inh)
C/C(=C\C(=O)OCCCCCCCCC(=O)O)C[C@@H]1OCC(C[C@H]2O[C@H]2[C@@H](C)[C@H](C)O)[C@@H](O)[C@H]1O (stereo partly drawn)	none (no result: Pf growth 48h, HCMV inh, Sm TGR block, Pf growth 96h)
O=C(O)c1ccccc1NC(=O)c1ccccc1Nc1ccccc1	HCMV inh -69.8
CC(C)(C)Cc1c(-c2ccc(F)cc2)nc2ccc(Br)cn12	HCMV inh -76 (no result: Pf growth 48h, Sm TGR block, Pf growth 96h, FBPA Giardia inh)
O=C(COC(=O)C1CCCCC1C(=O)N1CCc2ccccc21)NCc1ccco1 (stereo not drawn)	Pf growth 48h 12µM, HCMV inh inconclusive, Sm TGR block 25µM
Cc1oc(-c2cccs2)nc1CS(=O)CC(=O)NCc1ccc2c(c1)OCO2 (stereo not drawn)	Sm TGR block 40µM
COCCOC(=O)C1=C(C)NC(C)=C(C(=O)OC/C=C/c2ccccc2)C1c1cccc([N+](=O)[O-])c1 (stereo not drawn)	Pf growth 48h 11µM, Pf growth 96h 8.5µM (no result: HCMV inh, Sm TGR block)
O=[N+]([O-])c1cc([N+](=O)[O-])c2nonc2c1Nc1ccccc1O	Pf growth 48h inconclusive, HCMV inh inconclusive, Sm TGR block 50µM, Pf growth 96h 2.3µM
COc1ccc(OC)c(-c2cc(C(=O)Nc3cc(C)n(Cc4ccc(Cl)cc4)n3)no2)c1	Pf growth 48h 2.1µM
O=C(c1cccc([N+](=O)[O-])c1)N1CCN(CCc2ccncc2)CC1	none (no result: Pf growth 48h, Pf growth 96h, FBPA Giardia inh)
Cn1cccc1C(=O)N1CCC2(CCCN(c3ccncc3)C2)CC1	none (no result: Pf growth 48h, HCMV inh, Sm TGR block, Pf growth 96h)
O=C(NCc1ccccc1)C(c1ccccc1)n1c(-c2ccccn2)nc2ccccc21 (stereo not drawn)	none (no result: Pf growth 48h, Sm TGR block, Pf growth 96h, FBPA Giardia inh)
COc1cc(OC)c(NC(=O)CC2SC(N)=NC2=O)cc1Cl (stereo not drawn)	none (no result: Pf growth 48h, Sm TGR block, Pf growth 96h, FBPA Giardia inh)
CC(C)NC(=O)c1ccc(CSCc2ccccc2Cl)o1	Pf growth 48h 1.5µM, Pf growth 96h 4.7µM
CC1CCC(NC(=O)c2cc(S(=O)(=O)N3CCCCC3)ccc2N2CCOCC2)CC1 (stereo not drawn)	Pf growth 48h 9.3µM, Pf growth 96h inconclusive (no result: FBPA Giardia inh)
CCOC(=O)[C@]12CCCC=C1N(Cc1ccccc1)C(=O)[C@H](CC(=O)N1CCN(C(=O)C3CC3)CC1)C2	none (no result: Pf growth 48h, Sm TGR block, Pf growth 96h, FBPA Giardia inh)
O=S(=O)(NC1CC1)c1ccc(S(=O)(=O)N2CCc3ccccc32)cc1	HCMV inh -80.5 (no result: Pf growth 96h)
Cc1ccc(CN2CCc3[nH]c(=O)[nH]c(=O)c3C2)cc1	Pf growth 96h 1.2µM
O=C1C(Cc2ccccc2)Nc2ncnc(N3CCN(c4ccccc4)CC3)c2N1Cc1ccc(Cl)cc1 (stereo not drawn)	Pf growth 48h 3.7µM, Pf growth 96h 9.3µM (no result: FBPA Giardia inh)
COc1cc(NC(=O)c2ccco2)c(C(=O)OCC(=O)c2c[nH]c3ccccc23)cc1OC	Pf growth 48h 4.15µM, HCMV inh inconclusive, Pf growth 96h 2.33µM
Cc1c(C(=O)OCc2ccccc2)[nH]c2c1C(=O)CC(c1ccc(Cl)cc1)C2 (stereo not drawn)	HCMV inh -69 (no result: Pf growth 48h, Pf growth 96h, FBPA Giardia inh)
CCOC(=O)c1[nH]c(C)c(C(=O)NC2CCCC2)c1C	none (no result: Pf growth 48h)
CCCNC(=O)CN(C)CC(=O)Nc1ccccc1C#N	none
O=C(NCCCN1CCOCC1)c1cc2ccccc2cc1O	Pf growth 48h inconclusive, Pf growth 96h inconclusive (no result: FBPA Giardia inh)
COc1ccc(C)cc1Nc1n[n+](-c2ccccc2)c(-c2c(Cl)cccc2Cl)s1	Pf growth 48h 10µM, HCMV inh -100, Pf growth 96h 7.4µM, FBPA Giardia inh inconclusive
O=C(COC(=O)C1CC2C=CC1C2)NCc1ccco1 (stereo not drawn)	Sm TGR block 50µM
O=C(Nc1ccc2c(c1)OCCO2)C1CCN(S(=O)(=O)c2cccc3nsnc23)CC1	Pf growth 96h inconclusive
Cc1ccc(C(C(=O)NCC2CCCO2)N(C(=O)c2snc(C(N)=O)c2N)c2ccc(F)cc2)o1 (stereo not drawn)	Pf growth 48h inconclusive, HCMV inh -75, Pf growth 96h inconclusive
CC(C)C(=O)NNC(=O)CN1CCN(c2nc(-c3ccccc3)cs2)CC1	none
O=C(Nc1cccc2ccccc12)N1CC=C(c2ccccc2)CC1	Pf growth 96h 0.1µM (no result: Pf growth 48h)
Oc1ccc(-n2nnnc2SCc2ccccc2Br)cc1	Pf growth 48h inconclusive, Pf growth 96h 13µM (no result: HCMV inh)
CCN(Cc1ccccc1)C(=O)c1cc2c(=O)[nH]c3ccc(C)cc3c2s1	none (no result: Pf growth 48h, Pf growth 96h, FBPA Giardia inh)
CN1CCN(S(=O)(=O)c2cccc(C(=O)Oc3ccc(Br)cc3F)c2)CC1	none (no result: HCMV inh, FBPA Giardia inh)
NC(=O)CSc1nc(-c2ccccc2)nc2c1CCCC2	Pf growth 96h 7.4µM
COc1ccccc1CNc1ccc(-c2nc(C(C)C)no2)cc1[N+](=O)[O-]	none (no result: Pf growth 48h, Pf growth 96h, FBPA Giardia inh)
O=C(C[C@@H]1C=C[C@@H](NC(=O)c2cccnc2)[C@@H](CO)O1)NCc1ccncn1	none (no result: Pf growth 48h, Sm TGR block, Pf growth 96h, FBPA Giardia inh)
CCc1nc(N)nc(N)c1-c1ccc(NCCN)c([N+](=O)[O-])c1	HCMV inh -78.4 (no result: Pf growth 48h, Sm TGR block, Pf growth 96h, FBPA Giardia inh)
O=C(NCc1cccnc1)c1ccc(NC(=O)c2ccc([N+](=O)[O-])cc2)cc1	Pf growth 48h inconclusive, HCMV inh inconclusive (no result: FBPA Giardia inh)
O=C(C#Cc1ccccc1)Nc1cccc(F)c1	Pf growth 48h inconclusive, HCMV inh -104
